These results are taken from PubChem BioAssay (NCI).

About 79,000 compounds went through this panel and 15% of them were active in at least one assay; those are over-represented in the sample as a whole. A number with no mark means an inactive call. Calls of active or inactive are those of the source. Cut-off read from the data, not from the text of the source: active = growth inhibition above about 70%; inactive = the rest.

The nature of the first test: NCI Yeast Anticancer Drug Screen. Data for the mec2-1 strain (AID 157). To be noted: S. cerevisiae mec2-1 strain, at 50.0 µM, stronger effect = higher value. In a few lines: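 Test agents were screened against the mec2-1 yeast strain, with defined DNA repair or cell cycle alteration. Growth was scored as inhibition against vehicle-only controls.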
With `CCCCCCCCCCCCCCCC[As](CCCCCCCCCCCCCCCC)SCC1OC(OC(C)=O)C(OC(C)=O)C(OC(C)=O)C1OC(C)=O` (stereo not given), the growth inhibition was 3.45%.
On to `CCCCSP(=O)(SCCCC)N1CCCCC1`, for which the growth inhibition was 99.2% (active).
For `CC(C)CN(CC(C)C)[N+](=O)[O-]`, the growth inhibition is 1.45%.
As for `CN(N)c1ccc([N+](=O)[O-])cc1[N+](=O)[O-]`, the growth inhibition was -39.1%.
`O=c1ccc(=O)[nH][nH]1.[Zn+2]`: the growth inhibition was 5.1%.
Turning to `O=C(c1cc(N(CCCl)CCCl)c([N+](=O)[O-])cc1[N+](=O)[O-])N1CCOCC1`, the growth inhibition was -3.55%.
Regarding `CCN(CC)CCn1c(=O)n(C)c2ccccc21`, the growth inhibition is -18.7%.
For the compound `Cc1nc2cccc(F)c2c(=O)n1-c1nnc(C(F)(F)F)s1`, the growth inhibition was 8.8%.
With `O=P(O)(NCCCl)NCCCl`, the growth inhibition was -17.9%.
Consider `Clc1ccc(C(c2ccccc2Cl)C(Cl)(Cl)Cl)cc1` (stereo not given), for which the growth inhibition was -7.8%.
On to `COc1ccc(C)cc1C(CC(=O)O)CC(=O)N(CCCl)CCCl` (stereo not given), for which the growth inhibition was -2.45%.
Turning to `C[N+](C)(Cc1ccccc1[N+](=O)[O-])c1ccc(N(CCCl)CCCl)cc1`, the growth inhibition is -8.15%.
The same measure, in the same setting: for `O=C(CCCN1CCC2(CC1)C(=O)NCN2c1ccccc1)c1ccccc1` the value was -2.65%.
On the same count and under the same terms, then `NCCCC(N)P(=O)(O)O` (stereo not given), with -1.6%; and `ClCCCCBr`, with -14.2%.
With `CC(CN1NC12CCCC2)N1NC12CCCC2` (stereo not given), the growth inhibition was -1.85%.

The next test can be described thus: NCI Yeast Anticancer Drug Screen. Data for the sgs1 mgt1 strain (AID 161).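 Note: 0% = growth of cultures given vehicle only.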 As to conditions: S. cerevisiae sgs1 mgt1 strain, at 50.0 µM, stronger effect = higher value. In a few lines:
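Genetically altered yeast, compound exposure, growth inhibition relative to vehicle.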
For the compound `O=[N+]([O-])C(CO)CCCC(CO)[N+](=O)[O-]` (stereo not given), the growth inhibition is 5.65%.
As to `CN1CCC[N+](C)=C1c1ccc(N(C)C)cc1`, the growth inhibition is -4.5%.
On to `COP1(=S)OCC2OC(n3cc(C)c(=O)[nH]c3=O)CC2O1` (stereo not given), for which the growth inhibition was -12.8%.
Turning to `CN(c1ccccc1)c1nc(=[N+]2CCCC2)ss1`, the growth inhibition was -11.8%.
Take `NC(Cc1ccccc1)c1nn[nH]n1` (stereo not given): the growth inhibition was -35.6%.
Consider `O=C1NC(=O)C2(c3ccccc3)CCN1C2=O` (stereo not given), for which the growth inhibition is 1.8%.
Consider `Cc1cc(C)c(CCN(C)C)c(C)c1C`, for which the growth inhibition was 4.95%.
For the compound `O=C1N=NC(Cl)c2ccccc21` (stereo not given), the growth inhibition is -19.1%.
`CN(C)c1ccc(C=O)cc1.[C-]#[O+].[C-]#[O+].[C-]#[O+].[Cr]`: the growth inhibition is -57.5%.
As to `CC12CC/C(=N/NC(=O)Cc3c[nH]c4ccccc34)C=C1CCC1C2CCC2(C)C(OC(=O)c3ccccc3)CCC12` (stereo not given), the growth inhibition is 24.1%.
Regarding `COc1cccc(C2CC(=O)c3cccn32)c1` (stereo not given), the growth inhibition was -4.7%.
Regarding `COc1cc(CC(N)c2ccccc2)ccc1O` (stereo not given), the growth inhibition is 11.8%.
Turning to `CCCCC1(CCSC(=S)OCC)C(=O)NC(=O)NC1=O`, the growth inhibition is 1.55%.
Turning to `CC(=O)Oc1ccc(CCN(C)C2CC3CCC2(C)C3(C)C)cc1OC(C)=O` (stereo not given), the growth inhibition is 46.2%.
On to `O=[N+]([O-])c1cccc(C(Cl)Cl)c1`, for which the growth inhibition is 22.4%.
In the case of `CCOP(=S)(NCCCOC)OCC`, the growth inhibition was 12.3%.
`CCOC(OC1=C(C#N)CCCC1)C(C)[Se]c1ccccc1` (stereo not given): the growth inhibition was 54.2%.
Regarding `FC(F)(F)[S-].FC(F)(F)[S-].[C-]#[O+].[C-]#[O+].[C-]#[O+].[C-]#[O+].[C-]#[O+].[C-]#[O+].[C-]#[O+].[C-]#[O+].[Mn].[Mn]`, the growth inhibition was 99.7% (active).
Regarding `BrCC[N+]12CC[N+](CCBr)(CC1)C2` (tested in a mixture with another compound), the growth inhibition is 81.6% (active).
With `NS(=O)(=O)CC1CC[CH-]CC1.[Cl-].[Cl-].[Cl-].[Cl-].[Cl-].[Sb+5].c1ccncc1`, the growth inhibition was -10%.
Take `CC1(C)N=C(N)N=C(N)N1c1ccc(CCCCCCc2ccc(S(=O)(=O)F)cc2)cc1`: the growth inhibition is 99.5% (active).
`COC(=O)C1(O)c2ccccc2N=C2C1CCN2C` (stereo not given): the growth inhibition is -8.85%.
Consider `[N-]=[N+]=CC(=O)CCC(=O)C=[N+]=[N-]`, for which the growth inhibition was -27.1%.
Take `CCCCCCCCCCCCCCCC[As](CCCCCCCCCCCCCCCC)SCC1OC(OC(C)=O)C(OC(C)=O)C(OC(C)=O)C1OC(C)=O` (stereo not given): the growth inhibition was 6%.
Regarding `CCCCSP(=O)(SCCCC)N1CCCCC1`, the growth inhibition was 98.8% (active).
On to `CC(C)CN(CC(C)C)[N+](=O)[O-]`, for which the growth inhibition is -17.8%.
As to `CN(N)c1ccc([N+](=O)[O-])cc1[N+](=O)[O-]`, the growth inhibition is -29.8%.
In the case of `O=c1ccc(=O)[nH][nH]1.[Zn+2]`, the growth inhibition was -4.8%.
As for `O=C(c1cc(N(CCCl)CCCl)c([N+](=O)[O-])cc1[N+](=O)[O-])N1CCOCC1`, the growth inhibition was 13.2%.
Take `CCN(CC)CCn1c(=O)n(C)c2ccccc21`: the growth inhibition is -13.3%.
`Cc1nc2cccc(F)c2c(=O)n1-c1nnc(C(F)(F)F)s1`: the growth inhibition was 16.5%.
As to `O=P(O)(NCCCl)NCCCl`, the growth inhibition is -22.7%.
With `Clc1ccc(C(c2ccccc2Cl)C(Cl)(Cl)Cl)cc1` (stereo not given), the growth inhibition is 1.8%.
Consider `COc1ccc(C)cc1C(CC(=O)O)CC(=O)N(CCCl)CCCl` (stereo not given), for which the growth inhibition is 6.05%.
As to `C[N+](C)(Cc1ccccc1[N+](=O)[O-])c1ccc(N(CCCl)CCCl)cc1`, the growth inhibition is -4.2%.
Take `O=C(CCCN1CCC2(CC1)C(=O)NCN2c1ccccc1)c1ccccc1`: the growth inhibition is -0.85%.
`NCCCC(N)P(=O)(O)O` (stereo not given): the growth inhibition was 2.6%.
For `ClCCCCBr`, the growth inhibition is 20.4%.
For the compound `CC(CN1NC12CCCC2)N1NC12CCCC2` (stereo not given), the growth inhibition was 29.2%.
